The entries come from a sample that favours hits as a whole.
RE007 growth inh = less growth of the S. pombe RE007 Vpr strain; S. pombe RE007 Vpr strain, BacTiter-Glo ATP luminescence, 24 h; Potency, µM (top dose mostly 92.2 µM), inactives show top-dose activity change, negative = less growth, hits mostly inhibitors; actives 0.21% (n = 360,000); active means well fitted falling curve with a large enough effect; inconclusive means small, poorly fitted or top-dose-only effect; inactive means no such curve, though single readings can be large or run the other way; further: potency means the concentration at half of the fitted maximal effect; on the % scale 0 is the no-effect control and ±100 the full control effect; nearly all actives have a fitted effect of over 50% in size
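Fission yeast strain RE007, carrying one chromosomally integrated HIV-1 vpr copy, was seeded at OD 0.01 in PMG+AL medium with 23 nL pinned compound. After 24 h at 30 °C and 99% humidity, viability was read by BacTiter-Glo luminescence.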
Cycloheximide cs = counter-screen for Shiga toxin inhibitors: cycloheximide protein synthesis inhibition; max response, %; cell reporter, cycloheximide protein synthesis inhibition counterscreen; actives 12% (n = 300,000); in the data active means max response mostly above about 13%, no sharp cut-off; inactive means mostly below about 14%; further: read at 38.3 µM for the half of the compounds with a filed dose; 0% is about no effect
Shiga inhibitor = inhibitors of Shiga toxin in Vero cells | Vero cells, Shiga toxin protein synthesis inhibition reporter | inhibition, % at 38.7 µM | actives 9.2% (n = 290,000) | AID 2315; in the data active means inhibition mostly above about 28%, no sharp cut-off; inactive means mostly below about 43%; further: 0% is about no effect
TbPYK inhibitor = inhibitors of Trypanosoma brucei pyruvate kinase; Q57TT1; TbPYK enzyme, Kinase-Glo Plus ATP luminescence, 45 min; Potency, µM (titrated, usually from 76.8 µM), inactives show at the highest dose activity, negative = inhibition, most hits filed as inhibitors; actives 0.12% (n = 410,000); AID 624173; further: potency means the concentration at half of the fitted maximal effect; on the % scale 0 is the no-effect control and ±100 the full control effect; nearly all actives have a fitted effect of over 50% in size
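Activity of T. brucei pyruvate kinase was followed by Kinase-Glo Plus luminescence after the enzyme reacted 45 min at room temperature with 130 uM ADP (final) and substrate. Test compounds were added before ADP at multiple concentrations.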
FBPA Giardia inh = Giardia lamblia aldolase inhibition. A8B2U2. purified Giardia FBPA. Potency, µM (top dose mostly 59.6 µM), for the others: at the highest dose activity, negative = inhibition, most hits filed as inhibitors. actives 0.71% (n = 290,000); further: potency means the concentration at half of the fitted maximal effect; on the % scale 0 is the no-effect control and ±100 the full control effect; nearly all actives have a fitted effect of over 55% in size
Target sequence (A8B2U2 whole entry, looked up): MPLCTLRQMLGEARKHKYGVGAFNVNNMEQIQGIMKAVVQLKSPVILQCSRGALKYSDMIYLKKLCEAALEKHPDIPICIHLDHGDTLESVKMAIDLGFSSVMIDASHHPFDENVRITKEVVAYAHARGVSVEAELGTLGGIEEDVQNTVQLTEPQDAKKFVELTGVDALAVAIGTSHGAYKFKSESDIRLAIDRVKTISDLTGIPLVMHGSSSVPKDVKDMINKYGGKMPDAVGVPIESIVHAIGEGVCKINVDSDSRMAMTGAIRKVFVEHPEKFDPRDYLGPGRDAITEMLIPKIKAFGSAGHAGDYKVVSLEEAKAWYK
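Giardia FBPA (40 nM reagent) was preincubated 10 min at RT with compound (up to 57.5 uM final), then substrate plus GAPDH/TPI/NAD/arsenate coupling system with diaphorase/resazurin was added; resorufin fluorescence (525/598 nm) was read after 20 min.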
LmPK inhibitor = blocks Leishmania mexicana pyruvate kinase activity | purified LmPK, Kinase-Glo ATP luminescence, 1 h | Q27686 | Potency, µM (titrated, usually from 57.5 µM), for inactives: at the highest dose activity change, negative = inhibition, most hits filed as inhibitors | actives 0.37% (n = 290,000); further: potency means the concentration at half of the fitted maximal effect; on the % scale 0 is the no-effect control and ±100 the full control effect
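Kinase-Glo luminescence read after 1 h RT reaction of 0.1 nM LmPK with 0.5 mM PEP and 0.1 mM ADP. Activity scaled between uninhibited and enzyme-free controls.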
Starred values were filed as active, the others as inactive; ? = inconclusive; . = no result given; + = active, no number; [ ] = dose if it differs, or a comment. Unless noted, the call rests on the fitted dose curve; in most records, active means well fitted curve in the direction sought with a large enough effect; inconclusive means small, poorly fitted or top-dose-only effect, or another doubt; inactive means no such curve, though single readings can be large; an effect the other way counts as inactive or inconclusive.

SMILES	RE007 growth inh	Cycloheximide cs	Shiga inhibitor	TbPYK inhibitor	FBPA Giardia inh	LmPK inhibitor
CCc1ccc(Nc2ccc3nonc3c2[N+](=O)[O-])cc1	5%	.	.	-1%	.	.
Cc1cc(C)c2[nH]c(C(=O)Nc3ccc(F)cc3Br)cc2c1	1%	34*	67*	?	-2%	0%
NC(=O)C1CCCN(C(=S)Nc2ccccc2)C1 (centres undefined)	-2%	-3	-10	-13%	-9%	0%
Cc1cccc(Cn2c(=O)n(CCc3ccccc3)c(=O)c3c(C)c(C)sc32)c1	.	.	.	-7%	.	.
Cc1ccc(-n2ncc3c(NCCCN(C)C)ncnc32)cc1Cl	.	.	.	-2%	.	.
Cc1sc2ncn(CC(=O)N(C)c3cccc(C(F)(F)F)c3)c(=O)c2c1S(=O)(=O)N1CCN(c2ncccn2)CC1	.	.	.	-9%	.	.
O=C(COc1ccc(Cl)cc1Cl)Nc1cccnc1	4%	45*	86*	3%	8%	0%
Cc1nc(COC(=O)c2ccc(CO)cc2)cs1	-19%	4	21	-6%	8%	0%
Cc1ccc(Nc2nc(-c3c(C)nc4ccccn34)cs2)cc1	?	-1	-11	-10%	-24%	0%
O=C(COC(=O)c1cc2ccccc2o1)c1ccccc1	-14%	39*	117*	-6%	0%	0%
Cc1ccc(OCCn2nc3ccccc3n2)c(C)c1	-12%	32*	38*	4%	-9%	0%
CC(C)CCNC(=O)CN(C(=O)CCC(=O)Nc1ccccn1)c1ccc2c(c1)OCCO2	10%	22*	56*	-2%	0%	-4%
CCOC(=O)c1csc(-c2ccc3c(c2)CCO3)n1	-13%	41*	59*	-6%	-4%	-5%
O=c1c2cc(Br)ccc2nc(-c2ccccc2)n1O	.	11*	15	3%	12%	-1%
CC(=O)Nc1ccc(SCC(=O)c2cc(C)n(-c3ccccc3)c2C)cc1	-6%	45*	86	-6%	1%	-2%
CC(CCOC1=NS(=O)(=O)c2ccccc21)NC(=O)C(=O)Nc1ccccc1 (centres undefined)	4%	29*	65*	4%	0%	4%
O=c1[nH]c2ccccc2nc1-c1c[nH]c2ccccc12	-1%	26*	34	6%	14%	0%
Cc1nn(-c2cccc(C(F)(F)F)c2)c(Cl)c1/C=N/Nc1cccc(C(=O)O)c1	?	106*	+	-4%	14%	-6%
O=C(Nc1cccc(Cl)c1)c1ccncc1	-16%	0	9	-15%	-1%	-7%
Cc1c(O)ccc2c(CN3CCN(Cc4ccccc4)CC3)cc(=O)oc12	-10%	3	-3	-15%	-6%	3%
CCOC(=O)c1c(/N=C/N(C)C)sc2c1CCC2	.	-1	-7	-13%	-15%	1%
COc1cc(OC)cc(-n2c(=O)c3ccccc3n(Cc3ccccc3C#N)c2=O)c1	.	.	.	3%	.	.
Cc1ccc(CSc2cn(CC(=O)N3CCCCC3)c3ccccc23)cc1	.	.	.	-10%	.	.
O=C(Nc1ccc(NC(=O)c2cccs2)c(Cl)c1)c1cccs1	0%	43*	50*	-4%	-4%	-1%
COc1ccc(C2C(=O)N(C3CCC(C)CC3)CC(=O)N2CCC2=CCCCC2)cc1OC (centres undefined)	.	.	.	0%	.	.
SMILES	RE007 growth inh	Cycloheximide cs	Shiga inhibitor	TbPYK inhibitor	FBPA Giardia inh	LmPK inhibitor
COc1cc(N/C(=N/S(=O)(=O)c2ccccc2)c2ccccc2)ncn1	11%	46*	68*	7%	-6%	2%
COC(=O)c1cc(S(=O)(=O)C(C)C)c(S(C)=O)s1 (centres undefined)	-1%	14*	27	3%	4%	2%
O=C(Nc1ccccc1Cl)Oc1ccc(-c2ccccc2)cc1	-21%	18*	36	-1%	-1%	-1%
C=CCN1C(=O)c2cccc3c(N4CCCCC4)ccc(c23)C1=O	10%	46*	130*	-8%	4%	1%
O=C(N/N=C/c1ccsc1)c1cc(-c2ccncc2)nc2ccccc12	.	-2	-16	-7%	1%	6%
Cn1c(/C=N/Nc2nc3ccccc3[nH]2)nc2ccccc21	?	34*	154*	2%	-3%	-23%
O=C1S/C(=C\C=C\c2ccco2)C(=O)N1c1ccccc1	2%	38*	59*	-16%	-25%	-2%
O=C(Nc1ccc(N2CCN(C(=O)c3ccco3)CC2)c(Cl)c1)c1cccs1	-11%	22*	29*	-5%	-11%	0%
Cc1nc(Cl)c2c(n1)NC1=C(O2)C(=O)CCC1	-15%	21*	19	-6%	-4%	-1%
CCOc1ccc(CCNC(=O)c2oc(=O)c3ccccc3c2-c2ccc(C)cc2)cc1OCC	.	.	.	3%	.	.
CC(C)CC(=O)NC(=S)Nc1ccc(NC(=O)c2ccco2)cc1	11%	1	2	-5%	-4%	-1%
Nc1ccc2nc(-c3cccc(-c4nc5ccc(N)cc5[nH]4)c3)[nH]c2c1	5%	10	-4	-5%	-21%	-1%
CC(=O)NCCC(=O)Nc1nc2c(ccc3ccccc32)s1	3%	15*	20	1%	0%	-1%
CCC(=O)NC(=S)NNC(=O)c1ccc(O)cc1	-7%	23*	24	-6%	-9%	4%
CCOC(=O)N(C)c1c(CC)nc2c(OCc3ccc(S(C)(=O)=O)cc3)cccn12	-7%[18.4 µM]	.	.	-8%	.	.
Clc1ccc(OCc2nc(-c3ccncc3)no2)cc1	13%	31*	36	5%	-7%	-5%
CC1CCCCN1C(=O)CSc1nnc(-c2cccs2)o1 (centres undefined)	-25%	48*	67*	1%	.	-7%
CN1CCN(C(=O)Cn2c(-c3cccs3)cc3cc(Cl)ccc32)CC1	.	.	.	1%	.	.
COc1cccc(-c2nnc(SCc3cccnc3)o2)c1	-17%	67*	98*	-7%	-9%	-6%
CN(C)c1ccc(NC(=O)CCN2C(=O)c3cccc([N+](=O)[O-])c3C2=O)cc1	-12%	16*	23	-18%	0%	-2%
Fc1ccc(-c2cnn3c(-c4ccncc4)ccnc23)cc1	-4%	22*	73*	-4%	6%	-16%
COCCN=C1Sc2nc3ccc(C)cc3cc2CN1Cc1cccs1	-22%	12*	36*	-16%	-28%	5%
COc1ccc(NC(=O)c2ccsc2NC(C)=O)cc1	-14%	9	42	7%	-19%	-3%
CC(C)Oc1ccc(CNC(=O)C2=Cc3ccccc3OC2)cc1	.	.	.	7%	.	.
CCC(=O)N1CCc2cc(Br)cc(S(=O)(=O)NCCc3ccccc3Cl)c21	.	.	.	-3%	.	.
CCOc1ccc(CCNC(=O)COC(=O)c2cc(OC)c(OC)cc2[N+](=O)[O-])cc1OCC	-6%	.	.	6%	.	.
O=C(CSC1=N/C(=C/c2ccco2)C(=O)N1c1ccc(OC(F)F)cc1)NC1CCS(=O)(=O)C1 (centres undefined)	1%	17	24*	0%	-18%	-3%
COc1ccc2cc(C(=O)CS(=O)(=O)c3ccccc3)c(=O)oc2c1	-1%	21	25	-21%	.	-14%
CCNC(=O)c1cnc2sc(N3CCCCCC3)nn2c1=O	.	.	.	-1%	.	.

Screening data (PubChem BioAssay)
